Laboratory results published in PubChem BioAssay AID504652 (National Center for Advancing Translational Sciences (NCATS), 2011).
In all, about 360,000 compounds went through this assay and about 11,000 (3.1%) were called active. Shown is part of a subset that was picked to be rich in actives. Values without a mark were called inactive. No stated cut-off is given here; in the data, active means activity change below about -30%; inactive means the rest.

Biological target: D(1A) dopamine receptor (Homo sapiens) (UniProt P21728)
Test: Antagonist of Human D 1 Dopamine Receptor: qHTS
Conditions: HEK293 TREx D1 cells, calcium flux, dopamine EC80; at 10 µM; active compounds read low
Source text: Dopamine receptors (DARs) are involved in the etiology and/or therapy of a number of neuropsychiatric and endocrine disorders. For instance, all receptor-based antiparkinsonian drugs work via stimulating the […] DAR subtype whereas all FDA-approved antipsychotic agents are antagonists of this receptor. […] There are three different types of allosteric modulators that we are seeking, two of which will stimulate or augment receptor signaling, allosteric agonists and potentiators, while the third, allosteric antagonists, will attenuate receptor signaling. The present primary screening assay measures compound antagonism after an EC80 addition of dopamine by tracking calcium flux in a […], inducible Hek293 Trex D1 cell line. NIH Chemical Genomics Center [NCGC] NIH Molecular Libraries Probe Centers Network [MLPCN] MLPCN Grant: NS064831-01 Assay Submitter (PI): David Sibley
Freshly passaged cells are plated in 1536 well black, clear bottom plates at a density of 4000 cells/well in 3 ul of complete media containing 1x tetracycline inducer. After an overnight incubation at 30 C in 5% CO2, cells are loaded with 2 ul of the no wash Calcium Assay Kit (ABD Bioquest) and incubated at room temperature for 30 to 90 minutes. Agonist read: A 10 cycle (1 second/cycle) baseline measurement is taken and then the FDSS online 1536 pintool delivers 23 nl of compound library (as well as dopamine controls) to the plate. The plate is measured for kinetically at 1 cycle/sec for 180 seconds. Following the 180 second read, 1 ul of an EC80 (negative modulation assay) is delivered by an onboard pipette head. Measurements are taken kinetically for an additional 180 seconds.
On the % scale 0 is the no-effect control and ±100 the full control effect.

Sequence of D(1A) dopamine receptor (Homo sapiens) (P21728 whole entry, looked up): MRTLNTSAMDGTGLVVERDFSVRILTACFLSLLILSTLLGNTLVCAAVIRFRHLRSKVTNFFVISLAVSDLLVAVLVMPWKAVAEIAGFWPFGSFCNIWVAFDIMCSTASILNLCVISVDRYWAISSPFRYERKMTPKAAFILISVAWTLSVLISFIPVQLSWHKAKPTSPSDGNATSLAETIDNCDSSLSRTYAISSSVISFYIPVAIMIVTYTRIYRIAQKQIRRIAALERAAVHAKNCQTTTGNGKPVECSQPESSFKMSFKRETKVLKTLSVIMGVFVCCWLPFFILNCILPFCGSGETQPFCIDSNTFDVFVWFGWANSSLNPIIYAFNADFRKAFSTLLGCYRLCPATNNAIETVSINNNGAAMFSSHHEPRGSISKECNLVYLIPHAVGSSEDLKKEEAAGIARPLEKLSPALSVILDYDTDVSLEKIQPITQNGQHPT

| Compound | activity change, negative = inhibition |
| --- | --- |
| Cc1cccc(NC(=O)Cn2c(=O)n(CCC(C)C)c(=O)c3cccnc32)c1 | 38.2% |
| CCOc1ccc(C(O)Cn2c(=N)n(CCN3CCCCC3)c3ccccc32)cc1 (configuration not stated) | 3.59% |
| Cc1ccc(Cl)cc1NC(=O)NC1COc2ccccc2C1 (configuration not stated) | -23% |
| Cc1nc2sc(C)c(C)n2c(=O)c1S(=O)(=O)NCCc1ccc(Cl)cc1 | -2.78% |
| O=c1cc(COc2cccc(C(F)(F)F)c2)nc2sc3c(n12)CCCC3 | -4.09% |
| C1=C(CCNc2ncnc3c2cnn3-c2ccccc2)CCCC1 | -10.6% |
| CCCn1c(NCc2ccc(N(CC)CC)cc2)nc2ccccc21 | 7.83% |
| COc1ccc(Cn2c(C(=O)O)c(CNCCc3cccs3)c3ccc(OC)cc32)cc1 | 9.72% |
| CC(=O)Nc1cccc(OCC(=O)/C=C2\N(C)c3ccccc3C2(C)C)c1 | -35.4% (active) |
| Cc1ccc(NC(=O)CCNC(=O)c2ccc([N+](=O)[O-])cc2)cc1S(=O)(=O)N1CCOCC1 | 4.33% |
| COCCCNC(=O)c1ccc(NC(=O)c2nsc3ccccc23)cc1 | -4.68% |
| Cc1ccc(NC(=O)Nc2ccccc2)c(Br)c1 | -35.1% (active) |
| COC(=O)[C@]1(C)N[C@H](c2ccc(-c3ccc(Cl)c(Cl)c3)cc2)[C@@H]2C(=O)N(C)C(=O)[C@@H]21 | -31.4% (active) |
| COc1cc(OC)c(NC(=O)c2cc(S(=O)(=O)N3CCCC3)cn2C)cc1Cl | -11% |
| O=C(c1ccco1)n1nc(-c2ccc(Cl)cc2)nc1NCc1ccccc1 | -12.9% |
| Cc1ccc(Cn2c(C)c3cnn(CC(=O)NCc4ccccc4)c(=O)c3c2C)cc1 | -2.69% |
| Cc1c(C(=O)CN2CCOCC2)[nH]c2ccccc12 | -9.55% |
| COCCNC(=O)c1snc2ccc(Cl)cc12 | -34.4% (active) |
| Cc1ccc2[nH]c3c(c2c1)CN(C(=O)CN1CCN(c2ccccc2)CC1)CC3 | -26.5% |
| CC(Nc1nc(N2CCOCC2)nc2ccccc12)c1ccccc1 (configuration not stated) | -48.3% (active) |
| COC(=O)c1cc(S(=O)(=O)N2CCN(c3cc(Cl)ccc3C)CC2)c[nH]1 | 5.54% |
| Cc1cccc(N2CCN(C(=O)c3cnc(N4CCCC4)nc3C)CC2)c1C | 10% |
| COc1ccc(CCn2cc3c(c2-c2ccc(Br)cc2)c(=O)n(C)c(=O)n3C)cc1OC | 2.27% |

| Compound | activity change, negative = inhibition |
| --- | --- |
| O=C(COC(=O)C1CCCCC1)Nc1ccc([N+](=O)[O-])cc1 | -34.5% (active) |
| O=C(NCC1CCCO1)c1ccc(S(=O)(=O)Nc2ccc(F)cc2)cc1 (configuration not stated) | -8.93% |
| O=C(Cn1cc(SCc2ccccc2)c2ccccc21)N1CCCCC1 | -7.17% |
| Cc1cccc(N2CCN(S(=O)(=O)c3ccc(-c4cc(C)no4)s3)CC2C)c1 (configuration not stated) | -39.9% (active) |
| CCN1CCN(c2ncnc3c2cnn3-c2ccc(C)c(C)c2)CC1 | 0.119% |
| CC(C)CNc1ncnc2c1cnn2Cc1ccc(Cl)cc1 | 3% |
| Cc1nc(SCCOc2ccc(Cl)cc2)[nH]c(=O)c1Cc1ccccc1 | -8.51% |
| CCOc1ccc(S(=O)(=O)N2CCC(C(=O)OCc3ccc(OC)cc3)CC2)cc1 | -16.6% |
| CCOC(=O)CC1COCCN1C(=O)c1cc(COc2ccc(F)c(F)c2)on1 (configuration not stated) | -41% (active) |
| Fc1ccccc1Oc1ncnc2c1oc1ccccc12 | -11.6% |
| CCOc1ccccc1C(=O)NCc1ccc2c(c1)CCN2C(=O)c1ccc(F)cc1 | -20.6% |
| COc1ccc(N2CCN(C(=O)CSCc3nc(-c4ccccc4Cl)oc3C)CC2)cc1 | -24.8% |
| Cc1cccc(OCC(=O)NCC(=O)N/N=C/c2ccc(N(C)C)cc2)c1 | -31.7% (active) |
| CC1CCCCN1CC(=O)N1CCCc2c1c(=O)oc1ccc(OCc3ccccc3)cc21 (configuration not stated) | 4.23% |
| CCOc1cc(C)c(S(=O)(=O)NCc2ccccn2)cc1C | -15% |
| Cc1cc(Cl)ccc1OCCCC(=O)NCc1ccncc1 | -15.1% |
| Cc1cc(OCC(=O)NCC2(N(C)C)CCCCC2)cc(C)c1Cl | 1.84% |
| CCOC(=O)c1cccc(NC(=O)Cn2cnc3nc4c(cc3c2=O)CCCC4)c1 | 17.9% |
| CN(C)CCCNC(=S)N1CCC(c2nc3ccccc3[nH]2)CC1 | 7.97% |
| CCOC(=O)CSc1nnc(NC(=O)c2cccc(S(=O)(=O)N3CCCC3)c2)s1 | -6.95% |
| Cc1cccc(C(=O)Nc2ccc(-c3nc4ccccc4s3)c(C)c2)c1 | -25.8% |
| COC(=O)C1(C)NC(c2ccc(C)cc2)C2C(=O)N(c3ccc(F)cc3)C(=O)C21 (configuration not stated) | -8.61% |
| CCC(C)NC(=O)c1ccc(N2CCC3(CC2)OCCO3)c([N+](=O)[O-])c1 (configuration not stated) | -7.67% |

| Compound | activity change, negative = inhibition |
| --- | --- |
| COC(=O)c1ccccc1NC(=O)Cn1c(=O)n(-c2cccc(C(F)(F)F)c2)c(=O)c2c(C)c(C)sc21 | 0.199% |
| Cc1c(Cl)cccc1-c1ccc(CNCCCSc2nnnn2C)o1 | -35% (active) |
| Fc1ccccc1Cn1cnc(NC(=S)NCCc2ccccc2)n1 | 0.584% |
| COc1cccc(NS(=O)(=O)c2ccc(-c3coc(C)n3)cc2)c1 | -22% |
| COc1ccc(C(=O)C2CCCN(S(=O)(=O)c3cccc(C)c3)C2)c(C)c1 (configuration not stated) | 2.24% |
| CCN(CC)CCC(c1cc(OC)c(OC)c(OC)c1)c1c(OC)cc(OC)c2c(-c3ccccc3)cc(=O)oc12 (configuration not stated) | 18.1% |
| Cn1c(N)c(C(=O)COC(=O)c2cnc(Cl)c(Cl)c2)c(=O)n(C)c1=O | 12.2% |
| CCCC12CN3CC(C)(CN(C1)C3c1ccccc1Cl)C2=O (configuration not stated) | -3.8% |
| COc1cc(CN(C(=O)c2ccccc2Br)c2ccccn2)cc(OC)c1OC | -66.6% (active) |
| O=C(c1cc(-c2ccc(O)cc2)on1)N1CCOCC1 | -2.21% |
| CCOC(=O)c1c(C)[nH]c(C)c1S(=O)(=O)NCC(=O)NCc1cccc(C)c1 | 13.9% |
| O=C1CCCc2c1[nH]c1ccc(Br)cc21 | 12% |
| COc1ccc(CNC(=O)C2CC(c3ccc(C(F)(F)F)cc3)=NO2)cc1 (configuration not stated) | -1.82% |
| O=S1(=O)CCN2C(=N1)SC1=C2CCN(Cc2ccccc2)C1 | 2.33% |
| O=C(CCNS(=O)(=O)c1ccccc1)NCCCc1ccccc1 | -0.746% |
| Cc1nc2ccc(C(=O)N(C)CC3CCCN(CCc4ccc(Cl)cc4)C3)cc2[nH]1 (configuration not stated) | -13.3% |
| COc1c(Cl)cc(C(=O)N(Cc2ccccc2F)C2CCS(=O)(=O)C2)cc1Cl (configuration not stated) | -0.91% |
| COc1ccc(CNC(=O)COC(=O)c2ccc(C)c(S(=O)(=O)N3CCOCC3)c2)cc1OC | 13.1% |
| CCCCN(CC)CCCNC(=O)c1nn(C)c2c1CS(=O)(=O)c1ccccc1-2 | 4.54% |
| COc1ccc(OC)c(CNC(=O)CN2C(=O)CCn3nc(-c4cn(C)c5ccccc45)cc32)c1 | 9.51% |
| CCC(=O)N1CCc2cc(S(=O)(=O)NC(Cc3ccccc3)C(=O)NCc3ccccc3)ccc21 (configuration not stated) | -62% (active) |
| CCN(CC)c1nc(-c2ccccc2)cc(C(F)(F)F)c1C#N | -72.6% (active) |
| CCSc1nsc(NC(=O)Nc2cccc(C(C)=O)c2)n1 | -35% (active) |

| Compound | activity change, negative = inhibition |
| --- | --- |
| Cc1cc(OCCN2CCCC2)ccc1C(C)C | -30% (active) |
| COc1ccc(C(=O)N2CCC(c3nc4ccccc4o3)CC2)cc1 | 4.96% |
| O=C(NNC(=O)c1ccc(-n2cncn2)c([N+](=O)[O-])c1)c1ccccc1 | -5.21% |
| O=C(Nc1cccc(-c2cccc(Cl)c2)c1)C1CCN(C2CCC2)CC1 | -10% |
| CCOc1ccc(C(=O)/C=C/c2cn(CC(O)CN3CCCCCC3)c3ccccc23)cc1 (configuration not stated) | -35% (active) |
| O=S(=O)(NCCc1ccc(F)cc1)c1cccc2cccnc12 | -44.7% (active) |
| COc1ccccc1CCNC(=O)c1cccn1-c1nnc(N2CCCCC2)s1 | 13.6% |
| Cc1cc(OCCN2CCCC2)cc(C(C)C)c1 | -2.52% |
| COc1ccc(-c2nn3c(-c4ccc(OC)cc4)nnc3c3ccccc23)cc1 | -13.1% |
| O=C(CNC1CCCCC1)NCC1(c2ccccc2)CCCC1 | 4.83% |
| CC1=NNC(=O)C1CCC(=O)N/N=C\c1ccc(Cl)c(Cl)c1 (configuration not stated) | 6.69% |
| Cc1ccc(C(=O)Nc2ccc(C(=O)O)cc2)cc1S(=O)(=O)Nc1ccccc1 | 1% |
| Cc1cccc(NS(=O)(=O)c2ccc(-c3cnc(C4CC4)o3)cc2)c1 | -44.9% (active) |
| Cc1ccc(CN2CCC(n3nccc3NC(=O)CCCc3ccccc3)CC2)o1 | 3.11% |
| CCS(=O)(=O)N1CCC(n2c(C)nc3cccnc32)CC1 | 12.3% |
| CCOC(=O)c1ccc(NC(=O)Cn2c(=O)cc(C)c3c(C)nn(-c4cccc(F)c4)c32)cc1 | -13.3% |
| Cc1cc(OCCCN2CCN(Cc3ccccc3)CC2)ccc1[N+](=O)[O-] | -35.7% (active) |
| COc1ccc(-n2c(C)nc3c(cnn3-c3ccc(F)cc3)c2=O)cc1 | -26.8% |
| CN(C)c1ccc(NC(=O)CSc2nc(-c3ccco3)cc(C(F)(F)F)n2)cc1 | -4.62% |
| COc1ccc(CCNC(=O)c2ccc3c(c2)sc2nc(-c4ccc(C)cc4)cn23)cc1OC | -5.29% |
| O=C(CSc1nnc(SCc2ccc(F)cc2)s1)Nc1ccc(C(=O)O)cc1 | 6.86% |
| CCCCC(CCC(=O)Nc1ccc(C(=O)OCC)cc1)C(=O)O (configuration not stated) | -5.38% |
| O=C(Nc1ccc(F)cc1F)c1ccc2c(=O)n3c(nc2c1)CCCCC3 | 0.28% |
